This is part of a sample that, as a whole, favours compounds with a hit. Of some 79,000 tested, about 15% had one in any assay. Active and inactive are the calls of the source. Rule as the data show it: active = growth inhibition above about 70%; inactive = the rest. *1 amine or outer side, *2 acyl side, *3 side chain or, on linkers, in order; H or OH if unused. Where a SMILES comes first, the peptide text is derived from it. Bridges are numbered along the chain shown (N, C = ends). Roman numbers before positions name the chains, in order. [ ]: non-standard residue; d: D form. Actinocin(9to1) = Cc1c2oc3c(C)ccc(C(=O)[*:1])c3nc-2c(C(=O)[*:2])c(N)c1=O; NMeT = CN[CH](C(=O)O)[CH](C)O; Abu = CC[CH](N)C(=O)O; Sar = CNCC(=O)O

This passage reports growth inhibition results from PubChem BioAssay (NCI).

One assay in a line: NCI Yeast Anticancer Drug Screen. Data for the bub3 strain (AID 167). Conditions: S. cerevisiae bub3 mutant strain, at 50.0 µM, stronger effect = higher value. Summed up:
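Readout: yeast growth inhibition, expressed relative to vehicle-only wells. The test organism is a mutant strain from a panel with lesions in DNA repair or checkpoint genes.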
`CN(C)c1ccc(/C=C/c2ccccc2)cc1`: the growth inhibition was -16.2% (inactive).

As to `OCC12OCC(O1)C(O)C(O)C2O` (stereo not given), the growth inhibition was -4.05% (inactive).

Regarding `COc1cccc(S(=O)(=O)c2c(C)cc(C)cc2C)c1`, the growth inhibition was 1.1% (inactive).

In the case of `CC1(c2ccc3cccc(F)c3c2)OC(=O)c2ccccc21` (stereo not given), the growth inhibition is -4.25% (inactive).

As to `Nc1[nH]c(=S)[nH]c(=O)c1N=Cc1ccc2c(c1)OCO2`, the growth inhibition is 16.2% (inactive).

For the compound `O=c1[nH]c(=O)c2nccnc2[nH]1`, the growth inhibition is 5% (inactive).

For `O=C(O)c1ccc(Cl)cc1C(=O)c1ccc(Cl)cc1`, the growth inhibition is -1.7% (inactive).

Regarding `CCOC(=O)C1(C)CCC(C(=O)OC)C1=O` (stereo not given), the growth inhibition is -59.6% (inactive).

`CCCCCCC(c1ccc(N(C)C)cc1)c1ccc(N(C)C)cc1`: the growth inhibition was 24.9% (inactive).

For the compound `CCOC(=O)C(C(=O)OCC)=C(N)C(Cl)(Cl)Cl`, the growth inhibition was 11.7% (inactive).

In the case of `COc1ccccc1OCc1nnc(SCC(=O)O)n1-c1ccccc1`, the growth inhibition was 8.4% (inactive).

As for `CCO/C([O-])=C(\C=N\S(=O)(=O)c1ccc(C)cc1)[n+]1ccc(C)cc1`, the growth inhibition is -4.2% (inactive).

Turning to `Cc1ccc2nc(CN(CCO)CCO)cc(=O)n2c1`, the growth inhibition is 26.6% (inactive).

Take `CCCCCCc1c(N)nc(N)[nH]c1=O`: the growth inhibition was -12.9% (inactive).

As for `CN(C)CCSS(=O)(=O)O`, the growth inhibition is -19.1% (inactive).

Turning to `O=C(Nc1ccc(Cl)cc1)Nc1nnc(-c2cccc(-c3nnc(NC(=O)Nc4ccc(Cl)cc4)o3)c2)o1`, the growth inhibition is -3.5% (inactive).

For `CC(CC(=O)O)(CC(=O)O)c1ccccc1`, the growth inhibition was -7.05% (inactive).

Turning to `NCS(=O)(=O)O`, the growth inhibition was -24.2% (inactive).

As for `Cc1cc(=O)n2[nH]nnc2n1`, the growth inhibition was 12.5% (inactive).

In the case of `Cc1cccc(C(C)(C)C)c1NC(=O)CC1C(=O)Nc2ccccc2S1(=O)=O` (stereo not given), the growth inhibition was 9.5% (inactive).

As to `C(=C\C(SCc1ccccc1)SCc1ccccc1)/c1ccccc1`, the growth inhibition was -7.2% (inactive).

Take `Cc1ccc(C)n1N(c1ccccc1)c1ccccc1`: the growth inhibition was 21.6% (inactive).

For the compound `CCCCc1c2c(nc3c1CCCC3=O)C(=O)CCC2`, the growth inhibition is -2.45% (inactive).

Regarding `COc1cccc(C2c3cc4c(cc3OC(C)(O)C2C)OCO4)c1OC` (stereo not given), the growth inhibition was 24.8% (inactive).

As for `CCC(N)C(=O)NC(C(N)=O)C(C)C` (stereo not given) (H-[Abu]-Val-NH2; configuration not given here), the growth inhibition was -4.7% (inactive).

Take `O=C1c2cc3c(cc2CC12Cc1cc4c(cc1C2)CCC4)CCC3`: the growth inhibition was -3% (inactive).

As to `Cc1cccc(C)c1NC(=O)C(=O)CC(=O)CO`, the growth inhibition was 21% (inactive).

With `CCCCC(=O)c1ccc2ccccc2c1O`, the growth inhibition is -6.3% (inactive).

For `C1CC2CCC1CN(C1COC(N3CC4CCC(CC4)C3)CO1)C2` (stereo not given), the growth inhibition was 4.9% (inactive).

For the compound `c1ccc(Nc2ccc3ccccc3n2)cc1`, the growth inhibition is -1.8% (inactive).

For `O=c1c2c(-c3ccccc3)onc2n(-c2ccccc2)c(=O)n1-c1ccccc1`, the growth inhibition was -4.2% (inactive).

`Cc1c2oc3c(C)ccc(C(=O)NC4C(=O)NC(C(C)C)C(=O)N5CCCC5C(=O)N(C)CC(=O)N(C)C(C(C)O)C(=O)OC4C)c3nc-2c(C(=O)NC2C(=O)NC(C(C)C)C(=O)N3CCCC3C(=O)N(C)CC(=O)N(C)C(C(C)O)C(=O)OC2C)c(N)c1=O` (stereo not given) (I: TVP[Sar][NMeT] / II: TVP[Sar][NMeT]; ester I:1-I:C, II:1-II:C; linker I:N-II:N via Actinocin(9to1); configuration not given here): the growth inhibition was -5.3% (inactive).

With `CCCCCCCCCCCCCCCCCC[N+](C)(C)Cc1c(Cl)c(Cl)c(Cl)c(Cl)c1Cl`, the growth inhibition was 24.6% (inactive).

Regarding `C/C(=N\NC(=O)c1ccccc1O)c1cccc(/C(C)=N/NC(=O)c2ccccc2O)n1.O=S(=O)([O-])[O-].[Fe+2]`, the growth inhibition is 0.65% (inactive).

For `CC1=CN2C(c3ccc(Cl)cc3)=NON(c3ccc(C)cn3)C2C=C1` (stereo not given), the growth inhibition was 5.25% (inactive).

Regarding `O=C(Nc1ccccc1)C1(Cl)CCCCC1`, the growth inhibition was -4.7% (inactive).

For `O=C(O)CCCc1ccc(O)cc1`, the growth inhibition was -1.15% (inactive).

With `COc1cc(/C=C2\SC(=S)N(/C=C(/C#N)C(=O)c3ccc4ccccc4c3)C2=O)cc(OC)c1OC`, the growth inhibition is 27.2% (inactive).

For the compound `NC(N)=NCCCC(O)C(=O)O` (stereo not given), the growth inhibition was 2.25% (inactive).

With `CNn1c(-c2ccccc2)n[nH]c1=O`, the growth inhibition was 6.45% (inactive).

Another assay can be described thus: NCI Yeast Anticancer Drug Screen. Data for the mlh1 rad18 strain (AID 175). Conditions: S. cerevisiae mlh1 rad18 strain growth inhibition; at 50.0 µM; stronger effect = higher value. Summed up: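 Growth inhibition of the yeast strain was measured after compound exposure and expressed relative to vehicle-treated controls. The strain carries defined defects in DNA damage repair.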
`CN(C)c1ccc(/C=C/c2ccccc2)cc1`: the growth inhibition is 1.55% (inactive).

In the case of `OCC12OCC(O1)C(O)C(O)C2O` (stereo not given), the growth inhibition is -16.8% (inactive).

With `COc1cccc(S(=O)(=O)c2c(C)cc(C)cc2C)c1`, the growth inhibition was -12.8% (inactive).

For `CC1(c2ccc3cccc(F)c3c2)OC(=O)c2ccccc21` (stereo not given), the growth inhibition is -12.7% (inactive).

`Nc1[nH]c(=S)[nH]c(=O)c1N=Cc1ccc2c(c1)OCO2`: the growth inhibition is 9.7% (inactive).

Turning to `O=c1[nH]c(=O)c2nccnc2[nH]1`, the growth inhibition was 5.1% (inactive).

As for `O=C(O)c1ccc(Cl)cc1C(=O)c1ccc(Cl)cc1`, the growth inhibition is -13.1% (inactive).

In the case of `CCOC(=O)C1(C)CCC(C(=O)OC)C1=O` (stereo not given), the growth inhibition is -18.1% (inactive).

In the case of `CCCCCCC(c1ccc(N(C)C)cc1)c1ccc(N(C)C)cc1`, the growth inhibition was 29.9% (inactive).

Consider `CCOC(=O)C(C(=O)OCC)=C(N)C(Cl)(Cl)Cl`, for which the growth inhibition was -1.9% (inactive).

On to `COc1ccccc1OCc1nnc(SCC(=O)O)n1-c1ccccc1`, for which the growth inhibition was 27.9% (inactive).

Take `CCO/C([O-])=C(\C=N\S(=O)(=O)c1ccc(C)cc1)[n+]1ccc(C)cc1`: the growth inhibition is 6.45% (inactive).

As for `Cc1ccc2nc(CN(CCO)CCO)cc(=O)n2c1`, the growth inhibition was 28.4% (inactive).

Consider `CCCCCCc1c(N)nc(N)[nH]c1=O`, for which the growth inhibition is -14.2% (inactive).

Take `CN(C)CCSS(=O)(=O)O`: the growth inhibition is -14.2% (inactive).

`O=C(Nc1ccc(Cl)cc1)Nc1nnc(-c2cccc(-c3nnc(NC(=O)Nc4ccc(Cl)cc4)o3)c2)o1`: the growth inhibition was 14% (inactive).

For `CC(CC(=O)O)(CC(=O)O)c1ccccc1`, the growth inhibition was -35.1% (inactive).

Regarding `NCS(=O)(=O)O`, the growth inhibition is -26.1% (inactive).

For `Cc1cc(=O)n2[nH]nnc2n1`, the growth inhibition is 14.2% (inactive).

On to `Cc1cccc(C(C)(C)C)c1NC(=O)CC1C(=O)Nc2ccccc2S1(=O)=O` (stereo not given), for which the growth inhibition was 23.9% (inactive).

In the case of `C(=C\C(SCc1ccccc1)SCc1ccccc1)/c1ccccc1`, the growth inhibition is -35.6% (inactive).

`Cc1ccc(C)n1N(c1ccccc1)c1ccccc1`: the growth inhibition was 9.1% (inactive).

As for `CCCCc1c2c(nc3c1CCCC3=O)C(=O)CCC2`, the growth inhibition is -9.15% (inactive).

In the case of `COc1cccc(C2c3cc4c(cc3OC(C)(O)C2C)OCO4)c1OC` (stereo not given), the growth inhibition was 21.6% (inactive).

As to `CCC(N)C(=O)NC(C(N)=O)C(C)C` (stereo not given) (H-[Abu]-Val-NH2; configuration not given here), the growth inhibition was 13.2% (inactive).

For `O=C1c2cc3c(cc2CC12Cc1cc4c(cc1C2)CCC4)CCC3`, the growth inhibition is -1.35% (inactive).

As to `Cc1cccc(C)c1NC(=O)C(=O)CC(=O)CO`, the growth inhibition is -6.25% (inactive).

Take `CCCCC(=O)c1ccc2ccccc2c1O`: the growth inhibition is 6.8% (inactive).

For `C1CC2CCC1CN(C1COC(N3CC4CCC(CC4)C3)CO1)C2` (stereo not given), the growth inhibition is -0.65% (inactive).

Take `c1ccc(Nc2ccc3ccccc3n2)cc1`: the growth inhibition is 16.4% (inactive).

As to `O=c1c2c(-c3ccccc3)onc2n(-c2ccccc2)c(=O)n1-c1ccccc1`, the growth inhibition is 36.5% (inactive).

Take `Cc1c2oc3c(C)ccc(C(=O)NC4C(=O)NC(C(C)C)C(=O)N5CCCC5C(=O)N(C)CC(=O)N(C)C(C(C)O)C(=O)OC4C)c3nc-2c(C(=O)NC2C(=O)NC(C(C)C)C(=O)N3CCCC3C(=O)N(C)CC(=O)N(C)C(C(C)O)C(=O)OC2C)c(N)c1=O` (stereo not given) (I: TVP[Sar][NMeT] / II: TVP[Sar][NMeT]; ester I:1-I:C, II:1-II:C; linker I:N-II:N via Actinocin(9to1); configuration not given here): the growth inhibition was -52.5% (inactive).

`CCCCCCCCCCCCCCCCCC[N+](C)(C)Cc1c(Cl)c(Cl)c(Cl)c(Cl)c1Cl`: the growth inhibition was 1.65% (inactive).

Consider `C/C(=N\NC(=O)c1ccccc1O)c1cccc(/C(C)=N/NC(=O)c2ccccc2O)n1.O=S(=O)([O-])[O-].[Fe+2]`, for which the growth inhibition was 40.7% (inactive).

Take `CC1=CN2C(c3ccc(Cl)cc3)=NON(c3ccc(C)cn3)C2C=C1` (stereo not given): the growth inhibition was 8.35% (inactive).

Turning to `O=C(Nc1ccccc1)C1(Cl)CCCCC1`, the growth inhibition is 1.8% (inactive).

For the compound `O=C(O)CCCc1ccc(O)cc1`, the growth inhibition was 20.3% (inactive).

`COc1cc(/C=C2\SC(=S)N(/C=C(/C#N)C(=O)c3ccc4ccccc4c3)C2=O)cc(OC)c1OC`: the growth inhibition is 31.4% (inactive).

Take `NC(N)=NCCCC(O)C(=O)O` (stereo not given): the growth inhibition was 0.85% (inactive).

Regarding `CNn1c(-c2ccccc2)n[nH]c1=O`, the growth inhibition was 19.4% (inactive).
